The list is not random: actives were taken first. Their share in the collection is about 5.7%.
DAX1 inh-1: DAX1 (NR0B1) inhibitors on StAR promoter, primary screen, cell-based, luminescence, SF-1 (NR5A1), full-length DAX-1. HEK293T StAR-luciferase reporter, SF-1/DAX-1 repression relief. inhibition, % at 6.8 µM. AID 652010, 2013. actives 1.1% (n = 370,000);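 active means inhibition above the mean over all tested compounds plus 3 SD, cut at about 3.6% in these data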;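 further: 0% = DAX-1 cells with DMSO and 100% = cells lacking DAX-1 with DMSO; higher inhibition means more luminescence from relief of DAX-1 repression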
hcDAF-12 act: H. contortus DAF-12 nuclear receptor activators, primary screen, cell-based, luminescence, HEK293, lit1-tk-luc reporter | HEK293 hcDAF-12 lit1-tk-luc reporter; 0% DMSO, 100% Δ7-dafachronic acid | activation, % at 6.8 µM | actives 1.4% (n = 370,000);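 active means activation above the mean of all tested compounds plus 3 SD, cut at about 5.5% in these data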;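 further: 100% = response to 3 µM Δ7-dafachronic acid high control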
DAX1 inh-2: DAX1 (NR0B1) inhibitors, primary screen, cell-based, HEK293, Gal4-DAX1, luciferase luminescence; Nuclear receptor subfamily 0 group B member 1 (Homo sapiens), P51843; HEK293 Gal4-DAX1 luciferase reporter; inhibition, % at 6.75 µM; actives 0.99% (n = 340,000);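 active means inhibition above the mean over all tested compounds plus 3 SD, cut at about 4.2% in these data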;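 further: 0% = DAX1-transfected cells with DMSO and 100% = empty-vector control cells with DMSO; inhibition shows as a rise in luminescence from relieved DAX1 repression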
Target sequence (P51843 207-470 limits assumed): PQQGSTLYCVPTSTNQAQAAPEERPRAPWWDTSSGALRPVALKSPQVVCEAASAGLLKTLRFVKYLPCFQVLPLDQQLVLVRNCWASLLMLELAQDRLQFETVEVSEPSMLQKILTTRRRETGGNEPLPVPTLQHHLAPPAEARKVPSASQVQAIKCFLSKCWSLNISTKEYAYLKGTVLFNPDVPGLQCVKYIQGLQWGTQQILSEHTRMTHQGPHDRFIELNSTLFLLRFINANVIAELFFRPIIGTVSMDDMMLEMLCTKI
AHR act: AHR activators, primary screen, cell-based, luminescence, luciferase reporter, human; AID 2796, 2010; activation, % at 5 µM; Aryl hydrocarbon receptor (Homo sapiens), P35869; actives 2.5% (n = 320,000); AHR-responsive luciferase reporter cells; in the data active means activation above about 47%;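 further: 0% = vehicle wells and 100% = reference agonist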
hgDAF12 agonist: H. glycines DAF-12 receptor agonists, primary screen, cell-based, luminescence, HEK293, GAL4 fusion, UAS-luciferase | HEK293 GAL4-hgDAF12 UAS-luciferase reporter, agonist luminescence; normalized to butyrate control | activation, % at 6.8 µM | actives 1.8% (n = 370,000);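 active means activation above a cutoff set at the mean of all screened compounds plus 3 SD, cut at about 10% in these data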;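 further: 0% = DMSO wells and 100% = sodium butyrate wells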
ssDAF12 agonist: S. stercoralis DAF-12 nuclear receptor activators, primary screen, cell-based, luminescence, HEK293, GRIP1 co-expression, lit1-tk-luc; Nuclear hormone receptor DAF-12 (Strongyloides stercoralis); HEK293 ssDAF-12/GRIP1 lit1-tk-luc reporter; % of 3 µM dafachronic acid response; activation, % at 6.8 µM; actives 1% (n = 370,000); AID 652126, 2013;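 active means activation above the mean over all tested compounds plus 3 SD, cut at about 0.9% in these data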;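 further: 0% = DMSO-only wells and 100% = 3 µM delta7-dafachronic acid wells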
* marks the source's active call; other numbers are inactive results; . = no result shown.

SMILES	DAX1 inh-1	hcDAF-12 act	DAX1 inh-2	AHR act	hgDAF12 agonist	ssDAF12 agonist
C=CCOc1nc(-c2ccncc2)nc2ccccc12	-0.5	-0.8	-0.2	51.9*	0.8	-1.7
O=C(CCCCC(=O)Nc1ccccc1Cl)Nc1ccccc1Cl	-0.3	0.1	-0.2	1.8	2.5	-0.8
O=C(NCc1ccc(F)cc1)C1CCC(CNS(=O)(=O)c2ccccc2)CC1 (centres undefined)	-0.2	-2.3	-0.2	-1.7	1.6	-1.5
c1ccc(CNc2cncnc2)cc1	-0.4	1.1	0.0	-0.4	-1.6	1.1*
O=C(CSC1=Nc2ccccc2C2CC=NN12)Nc1ccc(F)c(F)c1F (centres undefined)	1.1	1.9	0.7	51.1*	0.4	0.0
O=C(NCCNCc1cccc(Cl)c1)c1ccco1	2.3	-0.5	0.5	.	1.3	1.1*
Cc1c(Cl)cccc1NC(=O)CCC(=O)NNC(=O)c1ccccc1Cl	0.0	-0.3	-1.4	-2.4	-0.9	-0.8
CC(NC(=O)c1cc2cc(F)ccc2[nH]1)c1ccccc1 (centres undefined)	-0.5	4.5	0.2	53.2*	0.7	-0.3
CCN(CC)S(=O)(=O)c1ccc(OC)c(NC(=O)c2ccc([N+](=O)[O-])cc2)c1	0.2	-1.3	1.9	3.1	-4.0	-1.3
Cc1ccc(C(=O)N2CCC(C(=O)NC3CCCC3)CC2)cc1	0.2	0.1	4.3*	0.9	-0.7	-0.3
O=C(CN1C(=O)NC2(CCCC2)C1=O)NCCN1C(=O)S/C(=C\c2ccccc2F)C1=O	1.3	1.0	0.5	2.1	1.6	-0.2
N#Cc1cc2cc3c(cc2nc1Cl)OCCO3	2.9	-2.8	-0.5	.	-5.0	-0.9
COc1ccc([C@@H]2C[C@H](c3ccccc3)Oc3cc(C)cc(C)c32)cc1	-0.2	-0.8	0.8	.	0.5	-1.1
O=c1cc(-c2ccc(Cl)cc2)[nH]c2ccccc12	.	.	.	22.7	.	.
O=C(Nc1ccccc1-c1nc2ccccc2[nH]1)c1ccc(N2C(=O)CCC2=O)cc1	-0.5	-2.7	1.1	49.5*	-3.3	-1.8
COc1ccc2c(C(=O)c3ccc(C)cc3)n(Cc3ccc(C(N)=O)cc3)[n+]([O-])c2c1	2.0	10.6*	1.8	39.0	9.8	2.1*
COc1ccccc1NC(=O)CSc1nc2n[nH]c(C)c2c(=N)n1-c1ccccc1Cl	-1.9	-1.1	-1.9	75.3*	-1.4	-1.1
Clc1cccc(NCc2cn3cccnc3n2)c1	1.1	0.9	3.6	8.3	4.6	-0.6
COc1ccc(NS(=O)(=O)c2cc(NC(=O)c3cnccn3)ccc2OC)cc1Br	-0.6	-1.6	0.1	4.9	-0.6	-1.2
O=C(NC(=S)Nc1ccccc1O)c1cccnc1	-0.2	-2.4	2.1	58.3*	2.2	-1.9
O=C(Nc1cccc(S(=O)(=O)N2CCCC2)c1)c1ccccc1OC(F)F	-1.8	-1.6	-0.3	7.2	-0.1	-0.9
COc1ccc(/C=N/NC(=O)c2cc(C34CC5CC(CC(C5)C3)C4)[nH]n2)cc1OC	0.2	-2.0	-1.1	8.5	-2.1	-1.7
Cc1cc(C)nc(/N=C(\N)Nc2cccc([N+](=O)[O-])c2)n1	0.1	-0.6	0.6	51.9*	3.3	-0.7
CC(C)c1ccc(/C=C/C2=NNC(=O)CC2)cc1	1.6	-0.3	2.2	14.0	10.7*	-0.9
Cc1cc(C)nc(CC(N)=O)n1	-0.4	0.0	5.9*	0.8	0.1	-1.5

Screening results deposited in PubChem BioAssay by The Scripps Research Institute Molecular Screening Center.
